HT1080 IDH1KD tx: toxicity to HT-1080 IDH1 knockdown cells (counter line); AID 686971; HT-1080 IDH1 knockdown viability, ATP luminescence, 48 h; 2% of 360,000 active; Potency, µM (highest dose often 46.1 µM), for inactives: at the top dose activity, negative = toxicity, hits mostly cytotoxic;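 note: 0% = DMSO wells and -100% = cell-free medium wells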
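Cytotoxicity counter-line: IDH1KD HT-1080, 48 h, CellTiter-Glo. Curves classed by r2, magnitude and activity.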
DT40 TDP1 no CPT: qHTS for Inhibitors of human tyrosyl-DNA phosphodiesterase 1 (TDP1): qHTS in cells in absence of CPT | 15% of 420,000 active | Potency, µM (titrated, usually from 46.2 µM), for the others: at the top dose activity change, negative = growth inhibition, usual class: inhibitors | DT40 Tdp1-/- hTDP1 cells, no CPT, ATP luminescence, 48 h; note: nearly all actives have a fitted effect of over 55% in size
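A cellular qHTS used chicken DT40 cells lacking endogenous Tdp1 but carrying stably transfected human TDP1. Compounds were applied without camptothecin, and cell growth kinetics were judged by ATP-dependent luminescence after ≥48 hr.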
KB-V1 cytotox: KB-V1 MDR subline cytotoxicity. KB-V1 MDR cells viability, CellTiter-Glo, 72 h. Potency, µM (top dose mostly 46.1 µM), actives largely listed as cytotoxic. 3.4% of 400,000 active. AID 1347076; note: nearly all actives have a fitted effect of over 60% in size
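KB-V1 cells (P-gp-expressing MDR subline of KB-3-1) in phenol-red-free DMEM with 10% FBS were exposed to library compounds over a concentration series for 72 h at 37 degrees C. Viability read by CellTiter-Glo luminescence; concentration-effect curves fitted after normalization.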
HT1080NT lethal: kills 2HG-producing HT-1080-NT fibrosarcoma cells | HT-1080-NT fibrosarcoma viability, CellTiter-Glo ATP luminescence, 48 h | Potency, µM (top dose mostly 46.1 µM), without a hit: at the highest dose activity, negative = less viability, most hits filed as cytotoxic | 1.6% of 360,000 active;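 note: NT is the 2HG producing partner of a matched IDH1 knockdown line; 0% = DMSO-treated cells and -100% = media-only wells without cells; nearly all actives have a fitted effect of over 55% in size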
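750 cells/well, RPMI + 5% FBS; 2 h settle, compound pin-transfer, 48 h at 37 degrees C. CellTiter-Glo 10 min RT, luminescence. Normalized to DMSO and media-only wells.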
KB-3-1 cytotox: KB-3-1 parental cell cytotoxicity | Potency, µM (doses to about 46.1 µM), most hits filed as cytotoxic | AID 1347075 | 1.4% of 400,000 active | KB-3-1 viability, CellTiter-Glo ATP luminescence, 72 h; note: nearly all actives have a fitted effect of over 60% in size
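Cytotoxicity in the drug-sensitive parental line KB-3-1 was scored as loss of CellTiter-Glo luminescence following 72 h incubation with compound. Values come from curve fitting of normalized concentration-response data.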
TDP1 cell CPT: growth inhibition of DT40 Tdp1-/-;hTDP1 cells with camptothecin (screen for TDP1 inhibitors); chicken DT40 Tdp1-/-;hTDP1 cells + 20 nM CPT, ATP luminescence, 48 h; Potency, µM (titrated, usually from 46.2 µM), inactives show at the top dose activity change, negative = growth inhibition, actives largely listed as inhibitors; 12% of 420,000 active; note: nearly all actives have a fitted effect of over 55% in size
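Chicken DT40 Tdp1-/- cells stably complemented with human TDP1 were seeded at 400 cells/well in medium containing 20 nM camptothecin, exposed to pin-transferred compounds, and grown at 37 °C for at least 48 hr. Viability was read as ATP luminescence.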
* = called active by the depositor; i = inactive; ? = inconclusive; nt = not tested or not shown; [ ] = dose if it differs, or a comment. Compounds with a hit are over-represented: about 19% of the library has one in this group of screens. Calls come from the whole dose curve; as a rule, active = well fitted curve in the direction sought with a large enough effect; inconclusive = small, poorly fitted or top-dose-only effect, or another doubt; inactive = no such curve, though single readings can be large; an effect the other way counts as inactive or inconclusive. Unless noted, % is set by controls: 0 for no effect and ±100 for the full control effect; potency is the fitted concentration of half-maximal effect.

SMILES	HT1080 IDH1KD tx	DT40 TDP1 no CPT	KB-V1 cytotox	HT1080NT lethal	KB-3-1 cytotox	TDP1 cell CPT
COc1ccccc1CC(=O)Nc1nc(-c2ccc(F)c(F)c2)cs1	-12.4%	?	?	-22.4%	i	?
COc1ccc(C(CCNCc2ccccc2)c2ccc(F)cc2)cc1 (stereo unspecified)	16.4µM*	?	18.4µM*	?	?	?
COCCNc1nc(NCc2ccccc2OC)c2sccc2n1	?	16.4µM*	?	?	i	23.1µM*
Cc1ccc(N(CC(=O)Nc2ccc(Br)c(C)c2)S(=O)(=O)c2cccs2)cc1	nt	-28.1%	i	nt	i	?
CCOc1ccc(NC(=O)CSC2=Nc3ccccc3C3=NC(CCC(=O)NCc4ccccc4)C(=O)N23)cc1 (stereo unspecified)	nt	16.4µM*	i	nt	?	?
CCOC(=O)/C(=N\Nc1ccccc1Cl)N1CCN(Cc2ccccc2)CC1	-1.6%	?	3.66µM*	-4.7%	i	?
Cc1cnc(-n2ncc(C(=O)NCCc3ccccn3)c2C)nc1-c1ccc(F)cc1	nt	?	nt	nt	nt	2.7%[9.04 µM]
COc1ccccc1-c1cc(C(=O)Nc2cc(C)n(Cc3ccc(Cl)cc3)n2)no1	-2.7%	-16.9%	i	8.5%	i	?
CC(C)Cn1cnc2c1c(=O)n(C)c(=O)n2C	-4.0%	0.8%	?	-16.7%	i	5.8%
OCCC1CN(Cc2cccn2-c2ncccn2)CCN1CCc1ccccc1 (stereo unspecified)	2.8%	-1.5%	?	0.1%	i	1.5%
Cc1ccc(C)c(S(=O)(=O)Nc2cc3c4c(c2)CC(=O)N4CCC3)c1	-6.2%	?	11.6µM*	-7.4%	?	?
O=C(c1ccc(Cn2c(=S)[nH]c3ccc(Br)cc3c2=O)cc1)N1CCN(C2CCCCC2)CC1	4.8%	?	18.4µM*	0.2%	?	?
Cc1cccc(NC(=O)c2oc3ccccc3c2NC(=O)Cc2coc3cc(C)cc(C)c23)c1	nt	?	i	nt	i	?
Cc1cc(-c2ccc(C)c(S(=O)(=O)NCCCN3CCN(c4ccccc4)CC3)c2)on1	-11.2%	23.1µM*	?	?	?	?
COc1ccccc1-c1nc2c(c(SCC(=O)N3CCCCC3)n1)Cc1c(CO)cnc(C)c1O2	-7.9%	6.51µM*	i	-18.3%	i	9.2µM*
Cc1cccc(Nc2nc3c(c(=O)n(C)c(=O)n3C)n2Cc2ccccc2)c1	-2.8%	-0.6%	?	8.2%	i	-16.0%
N=C1C(c2nc(-c3ccc(F)cc3)cs2)=C(O)CN1Cc1ccc(Cl)cc1	?	-12.2%	i	?	i	-7.3%
COc1ccc(CN2CC[C@@H]3CN(C(C)=O)[C@H](c4ccccc4Br)C[C@@H]32)cc1	-1.2%	?	i	-7.7%	i	?
C/C(=N\Nc1nc(C)cc(-c2ccccc2)n1)c1ccc(F)cc1	-10.3%	7.31µM*	i	3.8%	?	?
CC(C)C(=O)N1CCCCCCN1C(=O)C(C)C	-0.2%	-25.7%	i	0.6%	i	-2.5%
CC(C)c1ccc(N2C(=O)CC(Sc3nc4ccccc4o3)C2=O)cc1 (stereo unspecified)	1.7%	5.8µM*	i	-1.0%	i	4.61µM*
CCC(C)N(C(=O)CSc1nnc(-c2cccs2)n1C1CC1)C1CCS(=O)(=O)C1 (stereo unspecified)	0.3%	3.2%	i	-0.6%	i	5.5%
Cc1cccc(N2CCN(C(=O)Cn3cnc4c3c(=O)n(C)c(=O)n4C)CC2)c1C	-7.2%	18.4µM*	i	-9.5%	i	23.1µM*
N#C/C(=C\c1ccc(OCc2ccccc2)cc1)C(N)=O	0.1%	23.1µM*	i	-5.9%	i	?
CCOC(=O)C1=C(CN2CCN(c3ccccc3OC)CC2)NC(=O)NC1c1ccccc1 (stereo unspecified)	nt	?	i	nt	i	?
SMILES	HT1080 IDH1KD tx	DT40 TDP1 no CPT	KB-V1 cytotox	HT1080NT lethal	KB-3-1 cytotox	TDP1 cell CPT
CCCN(CCC)CCCNC(=O)c1cc2c(=O)n(C)c3ccccc3c2s1	nt	18.4µM*	i	nt	i	?
COc1ccc2[nH]c(C(=O)N/N=C/c3ccc(OC)c(O)c3)cc2c1	1.16µM*	1.3µM*	9.2µM*	0.581µM*	6.51µM*	1.16µM*
COc1cc(NC(=O)COc2cc(C)cc3oc(=O)cc(C)c23)cc(OC)c1OC	-1.1%	?	i	-5.5%	i	-19.5%
COc1ccc(N(C(=O)c2snc(C(N)=O)c2N)C(C(=O)NC2CCCC2)c2cccs2)c(OC)c1 (stereo unspecified)	-10.3%	20.6µM*	i	-4.2%	i	?
COCCNC(=O)CCn1c(=O)c2cc(OC)c(OC)cc2n(CC(=O)Nc2ccc(F)c(Cl)c2)c1=O	nt	-5.8%	i	nt	i	-2.6%
O=C(CSc1nc2c([nH]c3ccccc32)c(=O)n1-c1cccc(Cl)c1)NCc1ccccc1	nt	?	i	nt	i	?
CCN(C(=O)CCc1nc(-c2ccccc2F)no1)c1cc(OC)ccc1OC	1.6%	?	?	11.6%	i	23.1µM*
Fc1cccc(-c2nnn3c2nc(Cl)c2ccccc23)c1	?	2.59µM*	i	-10.9%	i	2.59µM*
CC(C)(C#N)Cc1cc(CC(C)(C)C#N)cc(C(C)(C)C)c1	0.0%	-14.0%	i	12.1%	i	-11.5%
CC1=C(C(=O)Nc2ccccc2C(=O)N2CCC(C)CC2)SCCO1	-2.8%	-14.7%	i	-0.3%	i	-22.3%
CC(=O)Nc1cccc(/C(C)=N\NC(=O)c2ccc(Cn3nc([N+](=O)[O-])c(Cl)c3C)o2)c1	-6.6%	?	?	-1.7%	i	?
O=C(Cc1ccc(F)cc1)N1CCC(c2nc3c(nnn3Cc3ccc(Cl)cc3)c(=O)[nH]2)CC1	nt	?	i	nt	i	?
Cc1csc(N(C(=O)c2cccc(S(=O)(=O)N3CCCC3)c2)c2ccccc2)n1	-2.4%	18.4µM*	?	-1.3%	i	20.6µM*
Cc1ccc(N=C2NC(=O)/C(=C/c3cn(C)c4ccccc34)S2)cc1C	0.3%	18.4µM*	?	-4.4%	?	18.4µM*
COc1cc(OC)c(OC)cc1CN1CCN(C(=O)CC(C)C)CC1	21.2%	-12.3%	i	22.5%	i	-11.8%
COC(=O)c1c(NS(=O)(=O)c2ccc3ccccc3c2)sc2c1CCCC2	?	-9.3%	16.4µM*	-18.6%	i	-1.2%

Compound activity: PubChem BioAssay, National Center for Advancing Translational Sciences (NCATS)
